Consider one compound from PubChem BioAssay (EPA / NIEHS).

Records with an inconclusive call do not appear. Calls of active or inactive are those of the source. The calls were made as follows: active = hit-call score of the fitted dose curve at least 0.9, where 1 is the maximum; inconclusive = response in the unintended direction; inactive = score below 0.9.

Assay [1] can be described thus: CCTE_Shafer_MEA_acute_AB: CCTE's Alamar Blue Assay for Cytotoxicity in the Neural Acute Assay, Shafer Lab (AID 2284069).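 Also: active compounds lower the viability signal compared with DMSO wells.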 The method, boiled down: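 Cytotoxicity endpoint for acute MEA exposures of primary rat cortical neurons on day 13 or 15. Resazurin reduction is read fluorescently at 544/590 nm, with DMSO as the negative-control baseline.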
Assay [2] is described as follows: CCTE_Shafer_MEA_acute_LDH: CCTE's Lactate Dehydrogenase Assay for Cytotoxicity in the Neural Acute Assay, Shafer Lab (AID 2284086).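 Also: active means LDH release rises above DMSO vehicle level.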 The method, boiled down: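 Released lactate dehydrogenase, read at 490 nm, indicated cytotoxicity after acute 40-min compound treatment of rat cortical neuron networks grown on 48-well MEA plates.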

`CCN=C1C=CC(=C(c2ccc(N(CC)CC)cc2)c2ccc(N(CC)CC)cc2)c2ccccc21`: the half-maximal activity concentration (AC50) in assay [1] is 6.86 µM (active). The compound was called inactive in assay [2].
